# The whole screen tested about 220,000 compounds, of which about 16,000 (7.3%) were called active. About 25% were inconclusive and are not listed. Calls follow the shape of the dose curve; as a rule, active = well fitted inhibition curve with a large enough effect (not every such curve was filed as active); inconclusive = small, poorly fitted or top-dose-only effect, or another doubt; inactive = no such curve, though single readings can be large or run the other way. What follows is part of a selection rich in actives, with near analogues and random picks from the rest. A call without a number means that no potency is given here.
# Molecular target: Aldehyde dehydrogenase 1A1 (Homo sapiens) (UniProt P00352)
# Sequence (P00352 whole entry, looked up): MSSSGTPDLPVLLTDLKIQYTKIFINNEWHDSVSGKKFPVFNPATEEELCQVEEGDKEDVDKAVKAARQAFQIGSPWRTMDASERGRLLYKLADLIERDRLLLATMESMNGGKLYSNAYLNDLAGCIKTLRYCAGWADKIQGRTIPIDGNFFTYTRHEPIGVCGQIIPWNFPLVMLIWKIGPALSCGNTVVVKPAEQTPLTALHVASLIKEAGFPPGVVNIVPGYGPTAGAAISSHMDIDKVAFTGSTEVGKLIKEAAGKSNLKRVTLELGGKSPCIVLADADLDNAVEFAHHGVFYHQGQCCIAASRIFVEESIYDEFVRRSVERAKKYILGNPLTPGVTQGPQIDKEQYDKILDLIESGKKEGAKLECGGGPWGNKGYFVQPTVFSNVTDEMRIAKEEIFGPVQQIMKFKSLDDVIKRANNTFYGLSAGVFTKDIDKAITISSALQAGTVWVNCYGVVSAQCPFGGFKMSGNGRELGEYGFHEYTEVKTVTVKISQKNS
# Assay: qHTS Assay for Inhibitors of Aldehyde Dehydrogenase 1 (ALDH1A1)
# Conditions: Purified ALDH1A1, NADH fluorescence, propionaldehyde substrate; series mostly up to 75.3 µM
# Potency is read from the fitted curve at half-maximal effect.
SMILES,Potency,"activity, negative = inhibition"
O=C(c1cc(-c2ccccc2O)on1)N1CCCC1,inactive,
C/C(=N\NC(=O)c1nc(C)cc(C)n1)c1ccccc1,inactive,
Clc1ccc2nc(CSc3ccccc3)cn2c1,inactive,
Cc1cccc(C(=O)N2CCCN(C(=O)c3cccc(C)c3)CC2)c1,inactive,
CN(C)S(=O)(=O)c1ccc(NC(=O)COC(=O)Cn2[nH]c(=O)c3ccccc3c2=O)cc1,28.2 µM (active),
Cc1cc(C)cc(NC(=O)COC(=O)c2cc(C)oc2C)c1,inactive,
CCc1nnc(NC(=O)CCCSc2nc3ccccc3[nH]2)s1,inactive,
CSc1ccccc1C(=O)NCc1ccccc1,inactive,
Cc1cccc(C)c1NC(=O)CCCSc1nnc(-c2ccco2)n1-c1ccccc1,25.1 µM (active),
CC(=O)c1ccc(S(=O)(=O)Nc2ccc(C(=O)NCC(c3ccccc3)N(C)C)cc2)cc1 (stereo unspecified),2.82 µM (active),
Fc1cccc2ncnc(OCc3ccccc3)c12,inactive,
O=C(CN1C(=O)CCC1=O)Nc1ccc(S(=O)(=O)N2CCOCC2)cc1,inactive,
Cc1ccc(C(c2nnnn2C(C)(C)C)N2CCc3ccccc3C2)cc1 (stereo unspecified),inactive,
COc1ccc(C(=O)CSc2nc(C)cc(C)n2)cc1[N+](=O)[O-],2.24 µM (active),
CC(Oc1ccc(Br)cc1Br)C(=O)NC1CCCC1 (stereo unspecified),inactive,
O=C(NCc1ccc2c(c1)OCO2)c1ccc2c(c1)C(=O)N(CC1CCCO1)C2=O (stereo unspecified),1.58 µM (active),
Oc1ccc(N2CCN(C(=S)NCc3ccccc3)CC2)cc1,20 µM (active),
CSc1ccc(S(=O)(=O)NCc2ccc(Cl)cc2)cc1,22.4 µM (active),
CCOC(=O)C1=C(C)NC(C)=C(C(=O)OCC)C1c1ccccn1,inactive,
Cc1cc(N2CCOCC2)nc2ccc(NC(=S)N3CCN(Cc4ccccc4)CC3)cc12,inactive,
S=c1[nH]nc(SCc2ccccc2Cl)c2[nH]cnc12,0.0316 µM (active),
Cc1nnnn1/C(=C\c1ccccc1)C(=O)OCC(=O)N1CC2(C)CC1CC(C)(C)C2 (stereo unspecified),4.47 µM (active),
Cc1cccc(C2c3[nH]c4ccccc4c3CCN2C(=O)c2cc(-c3cccn3C)n[nH]2)n1 (stereo unspecified),inactive,
CC1=NNC(=O)C1CCC(=O)N/N=C\c1cccc(Cl)c1 (stereo unspecified),inactive,

SMILES,Potency,"activity, negative = inhibition"
Cc1ccc(-n2c(O)c(C=Nc3ccc(S(=O)(=O)Nc4ncccn4)cc3)c3ccccc3c2=O)cc1C,inactive,
Cc1ccc(Cl)cc1NC(=O)C1CCN(S(C)(=O)=O)CC1,inactive,
COc1ccc2c(c1)CCc1c(C(=O)N3CCCC3)noc1-2,10 µM (active),
O=C(O)c1cc(Cl)c(Cl)cc1C(=O)Nc1cccc2ncccc12,inactive,
COc1cccc(NC(=O)CN(C)CC(=O)Nc2ccc3c(c2)CCC3)c1,inactive,
CCOc1ccc(CCNC(=O)C2=C(C)C(=O)OC23CCC(C)CC3)cc1OCC (stereo unspecified),inactive,
CCc1cccc(OC2OC(CO)C(O)C(O)C2NC(C)=O)c1 (stereo unspecified),inactive,
COc1ccccc1-c1nnc(NC(=O)c2cccc(N3C(=O)CCC3=O)c2)o1,inactive,
O=C(Nc1ccon1)c1sc2ccccc2c1Cl,inactive,
O=C(/C=C/c1ccccc1Cl)Nc1ccc(S(=O)(=O)Nc2ncccn2)cc1,inactive,
O=C1CSC(c2cccc(F)c2)N1c1ccc(O)cc1 (stereo unspecified),inactive,
COc1cc(OC)cc(C(=O)OCC(=O)Nc2ccc(F)cc2F)c1,inactive,
CCOC(=O)C1CCN(C(=O)c2ccccc2N(C)S(=O)(=O)c2ccccc2)CC1,inactive,
O=C(Nc1ccccc1)c1cc2ccccc2[nH]1,inactive,
COc1ccccc1C(c1nnnn1C(C)(C)C)N1CCN(Cc2ccccc2)CC1 (stereo unspecified),20 µM (active),
CC(C)Oc1ccc(Cc2n[nH]c(=S)n2Cc2ccccc2)cc1Cl,inactive,
COc1ccccc1NC(=O)/C=C/C(=O)O,inactive,
COC(=O)C1=C(C(=O)OC)[C@@H]2N(C)c3ccccc3[C@@]23C[C@@H](C(=O)OC)N(S(=O)(=O)c2ccc(Br)cc2)C3=N1,,6.9% [at 13.5 µM] (inactive)
Cc1ccc(/C=N/NC(=O)CSc2ccccn2)o1,7.94 µM (active),
O=C(O)CCCCCNc1ncnc2ccc(Br)cc12,inactive,
COc1cccc(N(Cc2nnc3n2CCCCC3)C(=O)Nc2ccccc2F)c1,inactive,
CCSc1sc(CC)cc1C=O,inactive,
CCOC(=O)c1c(C)oc2cc(Br)c(OCC(N)=O)cc12,inactive,
S=c1[nH]nc(-c2cccnc2)n1/N=C/C(Cl)=C\c1ccccc1,inactive,

SMILES,Potency,"activity, negative = inhibition"
O=c1[nH]c2c(c(=O)n1Cc1ccccc1)CCC2,inactive,
Nc1nnc(SCC(=O)NC2CCCc3ccccc32)s1 (stereo unspecified),inactive,
C=CCn1cnc2scc(-c3ccccc3)c2c1=O,inactive,
CCCCCOC(=O)C1=C(C)Nc2nnnn2C1c1ccc(OC)c(OC)c1OC (stereo unspecified),inactive,
O=C(CSc1nnnn1C1CCCC1)Nc1ccc2c(c1)OCCO2,6.31 µM (active),
Cn1nc(C(F)(F)F)cc1-c1ccc(/C=C(\C#N)C(=O)c2cccc(C(F)(F)F)c2)s1,inactive,
CCN(C(=O)COC(=O)/C=C/c1nc2ccccc2s1)C1CCS(=O)(=O)C1 (stereo unspecified),inactive,
Cn1c(=O)c2c(nc(NCCc3ccccc3)n2Cc2ccccc2)n(C)c1=O,inactive,
O=P(O)(O)C(O)c1ccc2ccccc2c1 (stereo unspecified),inactive,
COc1ccccc1N1CCN(Cc2ccc(OC)c3ccccc23)CC1,inactive,
Cc1ccc(NC(=O)c2ccc(Oc3ncccn3)cc2)cc1,inactive,
COc1ccccc1C(=O)Nc1ccc(NC(=O)c2ccco2)c(C)c1,8.91 µM (active),
CNS(=O)(=O)c1ccc(N2CCCC2=O)c([N+](=O)[O-])c1,inactive,
Cc1ccc(CNC(=O)CC2Sc3ccccc3NC2=O)cc1 (stereo unspecified),inactive,
COc1ccc(C)cc1NC(=O)CSc1nnc(CC(=O)Nc2ccccc2F)n1C,inactive,
Cc1cccc(NC(=O)Nc2ccc3c(c2)OCO3)n1,inactive,
CC1CCCCC1NC(=O)COC(=O)Cc1ccc(Br)cc1 (stereo unspecified),inactive,
CCOC(=O)CCCNC(=O)COC(=O)c1cc(Br)c(Br)s1,inactive,
S=c1[nH]nc(-c2ccncc2)n1/N=C/c1ccccc1Cl,inactive,
Cc1[nH]c2ccccc2c1C(=O)COC(=O)C(C)C,inactive,
OCC1(CCOc2ccccc2)CCN(Cc2cn[nH]c2-c2ccccc2)CC1,inactive,
O=C(CCNC(=O)c1ccc([N+](=O)[O-])cc1)Nc1ccccc1N1CCOCC1,inactive,
CCNC(=O)CC1C(=O)N(c2ccc(F)cc2)C(=O)N1CCc1sccc1C (stereo unspecified),inactive,

# From PubChem BioAssay AID1030 (National Center for Advancing Translational Sciences (NCATS), 2008)
